Source: PubChem (National Center for Advancing Translational Sciences (NCATS))
SW480 rereplic: inducers of DNA re-replication in SW480 colon cancer cells. SW480 DNA re-replication, Hoechst DNA content imaging, 48 h. Potency, µM (titrated, usually from 46.1 µM), inactives show at the highest dose re-replication activation, hits mostly activators. 340,000 tested, 1.8% active. AID 624297; further: % of control where 0% means no effect; nearly all actives have a fitted effect of over 55% in size
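Image-based read-out: total Hoechst fluorescence of nuclei (405 nm excitation, 500-530 nm emission), with hits raising the fraction of high-intensity nuclei. SW480 colon cells incubated 48 hr with compounds at 37 C.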
MCF10A rerep: DNA re-replication induction in MCF 10a cells; 350,000 tested, 2.9% active; Potency, µM (series often up to 46.1 µM), inactives show at the top dose activity, positive = re-replication, hits mostly activators; AID 624296; MCF 10A DNA re-replication, Hoechst nuclear intensity, 48 h; further: % of control where 0% means no effect; nearly all actives have a fitted effect of over 50% in size
KB-3-1 cytotox: kills parental KB-3-1 adenocarcinoma cells; AID 1347075; KB-3-1 viability, CellTiter-Glo ATP luminescence, 72 h; 400,000 tested, 1.4% active; Potency, µM (series often up to 46.1 µM), hits mostly cytotoxic; further: on the % scale 0 is the no-effect control and ±100 the full control effect; nearly all actives have a fitted effect of over 60% in size
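72 h, 37 °C compound treatment of KB-3-1 parental cells; CellTiter-Glo added, 10 min, luminescence read. Data corrected against DMSO-only plates and normalized before curve fitting.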
12-LOX inh: inhibitors of human 12S-lipoxygenase ALOX12 | purified 12hLO, xylenol orange hydroperoxide absorbance | Potency, µM (top dose mostly 108 µM), inactives show top-dose activity change, negative = inhibition, usual class: inhibitors | 580,000 tested, 1.1% active | AID 1671190; further: on the % scale 0 is the no-effect control and ±100 the full control effect
Target sequence (P18054 whole entry, looked up): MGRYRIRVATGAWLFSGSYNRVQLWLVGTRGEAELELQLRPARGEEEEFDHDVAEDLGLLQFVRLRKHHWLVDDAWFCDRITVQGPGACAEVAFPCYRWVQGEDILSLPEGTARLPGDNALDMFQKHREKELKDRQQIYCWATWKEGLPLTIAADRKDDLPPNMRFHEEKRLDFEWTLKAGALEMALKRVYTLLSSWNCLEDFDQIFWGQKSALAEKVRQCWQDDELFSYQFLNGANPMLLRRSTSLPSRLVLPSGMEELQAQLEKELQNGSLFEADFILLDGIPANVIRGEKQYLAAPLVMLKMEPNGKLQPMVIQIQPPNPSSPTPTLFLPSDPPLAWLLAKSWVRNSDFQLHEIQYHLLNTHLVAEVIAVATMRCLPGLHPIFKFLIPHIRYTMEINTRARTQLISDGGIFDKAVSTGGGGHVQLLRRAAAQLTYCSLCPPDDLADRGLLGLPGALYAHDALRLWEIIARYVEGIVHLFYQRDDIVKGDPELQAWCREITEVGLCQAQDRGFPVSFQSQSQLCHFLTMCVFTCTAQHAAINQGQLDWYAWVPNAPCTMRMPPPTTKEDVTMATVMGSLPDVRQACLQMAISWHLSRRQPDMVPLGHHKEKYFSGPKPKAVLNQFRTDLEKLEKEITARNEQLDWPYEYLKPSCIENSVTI
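Purified human 12hLO (150 nM final) in 25 mM Hepes, 0.01% Triton X-100, pH 7.0 was preincubated 15 min at room temperature with compound. Then 40 uM arachidonic acid was added, 30 min. Hydroperoxide was read by Fe-XO absorbance ratio 573/405 nm.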
KB-V1 MDR tox: KB-V1 MDR subline cytotoxicity | Potency, µM (highest dose often 46.1 µM), usual class: cytotoxic | 400,000 tested, 3.4% active | AID 1347076 | KB-V1 MDR cells viability, CellTiter-Glo, 72 h; further: on the % scale 0 is the no-effect control and ±100 the full control effect; nearly all actives have a fitted effect of over 60% in size
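KB-V1, DMEM (no phenol red) + 10% FBS; cpd pin-transferred, titration series; 72 h, 37 degrees C; CellTiter-Glo, luminescence. Data normalized, curve-fit.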
PINK1 expr mod: modulators of PINK1 expression; PINK1 immunofluorescence, high-content cytometry, 24 h; Potency, µM (titrated, usually from 76.6 µM), without a hit: at the highest dose activation (PINK1 increase), hits mostly activators; 410,000 tested, 0.2% active; active means well fitted activation curve with a large enough effect; inconclusive means small, poorly fitted or top-dose-only effect; cell line not stated here; further: % of control where 0% means no effect; nearly all actives have a fitted effect of over 65% in size
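Readout is PINK1 immunofluorescence, quantified alongside mitochondrial, cell and nuclear markers by laser-scanning microplate cytometry. Cells from a stable line were exposed to compound titrations (5 concentrations) for 24 hours, with CCCP controls.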
* marks the source's active call; other numbers are inactive results; i = inactive; ? = inconclusive; nt = no result given; [ ] = dose if it differs, or a comment. Most compounds without a hit are left out; they make up all but 5.8% or so of the library. Unless noted, the call rests on the fitted dose curve; in most records, active means well fitted curve in the direction sought with a large enough effect; inconclusive means small, poorly fitted or top-dose-only effect, or another doubt; inactive means no such curve, though single readings can be large; an effect the other way counts as inactive or inconclusive. Potency means the concentration at half of the fitted maximal effect.

SMILES	SW480 rereplic	MCF10A rerep	KB-3-1 cytotox	12-LOX inh	KB-V1 MDR tox	PINK1 expr mod
O=C(C1CCN(Cc2ccc(F)cc2)CC1)N(CCc1ccccc1)Cc1ccccc1	-75%	?	16µM*	?	i	19%
COc1ccc(C2Cn3nnc(C(=O)N4CCN(C(=O)c5ccc(F)cc5Cl)CC4)c3CO2)cc1 (stereo unspecified)	nt	nt	nt	23%	nt	nt
CN(CC(=O)NC(N)=O)C(c1ccccc1)c1ccccc1	nt	nt	nt	-7%	nt	nt
COc1cccc(-c2nc(SCC(=O)Nc3nc(-c4ccccc4)c(C)s3)[nH]c(=O)c2C#N)c1	-35%	?	i	14µM*	i	5%
Cc1ccc(C(=O)NCc2ccc(Cl)cc2)cc1S(=O)(=O)N1CCCCC1	3%	1%	?	15%	18µM*	7%
CCN(CC)S(=O)(=O)c1cc(NC(=O)Cn2cnc3ccccc3c2=O)ccc1C	15%	9%	i	-3%	i	0%
Cc1cc(C)cc(NC(=O)CSc2nnc(Cc3cccn3C)n2-c2ccc(F)cc2)c1	0%	13%	i	465%	i	1%
CCOc1ccc(C(=O)NCc2coc(-c3cccs3)n2)cc1	nt	nt	nt	5%	nt	nt
CC1Cc2ccccc2N1C(=O)CSc1nnc(Cn2nnc3ccccc32)n1C (stereo unspecified)	-2%	4%	i	16%	18µM*	-1%
Cn1c(=O)c2ccccc2n2c(CCl)nnc12	16µM*	?	?	-9%	?	1%
CC(C)CC(=O)Nc1ncc([N+](=O)[O-])s1	1%	8%	i	?	i	1%
Cc1occc1C(=O)N1CC(F)(F)C[C@H]1c1nc(C2CC2)no1	nt	nt	nt	0%	nt	nt
COC(=O)c1cc(NCc2ccc(C)cc2)ccc1N1CCOCC1	nt	nt	nt	-22%	nt	nt
Fc1ccc(CNCc2ccccc2C(F)(F)F)cc1	18µM*	-1%	i	5%	i	10%
COc1ccccc1N1CCN(C(=O)c2oc3ccccc3c2C)CC1	15µM*	?	i	-3%	i	8%[38.3 µM]
Cc1ccc2[nH]c3c(N4CCc5ccccc5C4)ncnc3c2c1	3%	?	?	-18%	?	?
Cn1c(NC(=O)c2cccc(Cn3cc(Cl)cn3)c2)nc2ccccc21	-2%	-8%	i	7%	?	11µM*
CN(CC(=O)Nc1ccccc1Cl)Cc1csc(-c2ccccc2)n1	nt	nt	nt	12%	nt	nt
O=C(CCc1ccccc1)NC(=S)Nc1cccc(Br)c1	0%	16µM*	i	?	i	11%
COc1ccc(C(=O)NC2CCCc3c2cnn3-c2cc(F)cc(F)c2)c(OC)c1OC (stereo unspecified)	1%	?	?	20%	18µM*	5%
CCOC(=O)CSc1nc2sc(C)c(C)c2c(=O)[nH]1	-7%[9.22 µM]	-3%	i	21%	?	2%
Cc1ccc(Nc2nc3ccccc3nc2NS(=O)(=O)c2cccs2)cc1Cl	nt	nt	nt	-2%	nt	nt
COc1ccc(-c2nc3ccccn3c2NC2CCCCC2)cc1SC1CCCCC1	?	12µM*	?	?	i	?
COCc1ccc2c(c1)c(OC(C)(C)C(=O)N1CC(O)C1)nn2CCC(C)C	nt	nt	nt	12%[176 µM]	nt	nt
Cc1cc[n+](CC(=O)c2ccc(F)cc2)c2ccccc12	nt	nt	i	nt	i	nt
SMILES	SW480 rereplic	MCF10A rerep	KB-3-1 cytotox	12-LOX inh	KB-V1 MDR tox	PINK1 expr mod
Cc1ccc2c(c1)NC(=O)C2(O)C(F)(F)F (stereo unspecified)	nt	nt	nt	0%	nt	nt
CC(/C=N/NC(=O)Cc1cccs1)=C\c1ccccc1	21%	?	i	-19%	i	10%
CO/N=C/c1ccc(N2CCN(C(=O)c3ccc(C)cc3)CC2)c([N+](=O)[O-])c1	1%	19%	?	-6%	9.2µM*	-9%[38.3 µM]
COc1cccc(C(=O)N/N=c2\sc3ccccc3n2C)c1	nt	3%	i	20%	?	0%
CCCN(CCC)CC(O)Cn1c2ccccc2c2ccccc21 (stereo unspecified)	?	-9%	i	-1%	i	4%
Clc1ccccc1-n1ncc2c(NC3CCCC3)ncnc21	nt	nt	nt	-11%	nt	nt
O=C(N/N=C/C1=Cc2ccccc2OC1)c1ccncc1	18µM*	?	i	62%	i	4%
O=C(Cc1ccccc1)Nc1c2c(nn1-c1cccc(Cl)c1)CS(=O)(=O)C2	-5%	19%	i	-4%	21µM*	-2%[38.3 µM]
COc1ccc(OC)c(/C=C/C(=O)c2ccc3c(c2)OCCO3)c1	8%	21µM*	?	-26%	?	-1%
CCOc1ccc(Oc2cc(NC(=O)c3ccco3)cc([N+](=O)[O-])c2)cc1	5%	?	i	0%	i	?
COC(=O)c1cc2c(Cl)c(Cl)ccc2[nH]1	nt	nt	nt	-31%	nt	nt
CCCCCCCn1c2c(c(=N)c3c1CCC3)CCCC2	0%	?	0.58µM*	?	?	11µM*
CCOC(=O)c1cccn1C1C(=O)N(Cc2ccc(Cl)nc2)c2ccccc21 (stereo unspecified)	nt	nt	nt	-1%	nt	nt
COc1ccc(OCC(=O)Nc2ccc(N3CCN(C(=O)c4ccco4)CC3)cc2)cc1	-1%	?	i	19%	i	0%
COCC(C)NC(=O)CSc1ncnc2sc(-c3ccccc3)cc12 (stereo unspecified)	-4%	?	i	0%	?	3%
O=C(c1cc2nc(-c3ccc(F)cc3)cc(C(F)(F)F)n2n1)N1CCCCC1c1cccnc1 (stereo unspecified)	?	?	3.3µM*	8%	?	10%
